Experimental data taken from PubChem BioAssay (NCATS).
Values without a mark were called inactive. Results filed as inconclusive are left out. Where a call stands in place of a potency, no number is given. Active and inactive are the calls of the source. Unless noted, the call rests on the fitted dose curve; in most records, active means well fitted cell-killing curve with a large enough effect; inconclusive means small, poorly fitted or top-dose-only effect; inactive means flat fitted curve, though single readings scatter.

Experiments:
[1] = Cell Viability - LYMP2-002 (AID 977);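 further: series mostly up to about 92 µM; compound exposure lasted 24 h at 37 °C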
Outline: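 Cytotoxicity is scored as concentration-dependent loss of cellular ATP in a human lymphoblastoid line after 24 hr compound treatment at 37 C. AC50 is obtained by modelling concentration-response data with the Hill equation.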

[2] = Cell Viability - LYMP2-006 (AID 978); further: series mostly up to about 92 µM; nearly all actives have a fitted effect of over 60% in size
Outline: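 Human lymphoblastoid cells (LYMP2-006), 2500/well in complete medium, were treated with compound for 24 hr at 37 C. Cellular ATP was read by CellTiter-Glo luminescence after 30 min, and AC50 values came from Hill-equation fits of concentration-response data.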

[3] = Cell Viability - LYMP2-007 (AID 979);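 further: cells exposed to compound for 24 h before reading; nearly all actives have a fitted effect of over 60% in size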
Outline: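 Human lymphoblastoid LYMP2-007 cells (2500/well) preincubated 5 h at 37 C, then treated 24 h at 37 C in complete medium. Viability by CellTiter-Glo ATP luminescence after 30 min at room temperature; AC50 from Hill fits.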

[4] = Cell Viability - LYMP2-008 (AID 980); further: nearly all actives have a fitted effect of over 60% in size
Outline: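 LYMP2-008 lymphoblastoid cells (2500/well) plated 5 h, then treated 24 h at 37 C in complete medium. Viability read as intracellular ATP by CellTiter-Glo luminescence after 30 min at room temperature; AC50 from Hill fits.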

[5] = Cell Viability - LYMP2-010 (AID 981); further: nearly all actives have a fitted effect of over 55% in size; further: potency means the concentration at half of the fitted maximal effect
Outline: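 Human lymphoblastoid LYMP2-010 cells (2500/well) treated 24 h at 37 C in complete medium; viability read as intracellular ATP by CellTiter-Glo luminescence. AC50 from Hill fits of concentration-response data; tetraoctylammonium bromide positive control.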

[6] = Cell Viability - LYMP2-012 (AID 982);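 further: cellular ATP by luciferase luminescence where a drop means cytotoxicity; cells exposed to compound for one day before reading; nearly all actives have a fitted effect of over 55% in size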
[7] = Cell Viability - LYMP2-014 (AID 983); further: series mostly up to about 92 µM; nearly all actives have a fitted effect of over 50% in size
Outline: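 LYMP2-014 human lymphoblastoid cells, 2500/well, treated 24 h at 37 C in complete medium; viability by CellTiter-Glo ATP luminescence after 30 min at room temperature. AC50 from Hill fits of qHTS concentration-response; tetraoctylammonium bromide positive control.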

[8] = Cell Viability - LYMP2-016 (AID 984); further: nearly all actives have a fitted effect of over 55% in size
Outline: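 Human lymphoblastoid LYMP2-016 cells, 2500 per well, treated with compounds for 24 h at 37 C. Viability read as intracellular ATP by CellTiter-Glo luminescence after 30 min at room temperature; AC50 from Hill fits of concentration-response.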

[9] = Cell Viability - LYMP2-018 (AID 985);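 further: compound exposure lasted 24 hr at 37 °C; nearly all actives have a fitted effect of over 50% in size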
Outline: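 Human lymphoblastoid LYMP2-018 cells, 2500/well, settled 5 hr at 37 C then exposed to compound 24 hr at 37 C; intracellular ATP measured by CellTiter-Glo luminescence. AC50 from Hill-equation concentration-response fits.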

[10] = Cell Viability - LYMP2-020 (AID 986); further: series mostly up to about 92 µM; nearly all actives have a fitted effect of over 55% in size
Outline: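 Human lymphoblastoid LYMP2-020 cells (2500/well) preincubated 5 h at 37 C, then treated 24 h at 37 C. Viability measured as intracellular ATP by CellTiter-Glo luminescence after 30 min at room temperature; AC50 from Hill fits.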

[11] = Cell Viability - LYMP2-022 (AID 987); further: nearly all actives have a fitted effect of over 55% in size
Outline: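 LYMP2-022 lymphoblastoid cells (2500/well, complete medium) were treated with compounds for 24 hours at 37 C; intracellular ATP was then read by CellTiter-Glo luminescence after 30 min at room temperature. AC50 values were derived from Hill-equation fits.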

[12] = Cell Viability - LYMP2-024 (AID 988); further: nearly all actives have a fitted effect of over 60% in size; further: potency means the concentration at half of the fitted maximal effect
Outline: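 Human lymphoblastoid LYMP2-024 cells (2500/well) rested 5 hr, then treated with compound for 24 hr at 37 C in complete medium. Viability was measured as intracellular ATP by CellTiter-Glo luminescence. AC50 values came from Hill-equation fits.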

[13] = Cell Viability - LYMP2-026 (AID 989); further: nearly all actives have a fitted effect of over 50% in size
Outline: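 Human lymphoblastoid LYMP2-026 cells, 2500/well, exposed to compound 24 h at 37 C in complete medium. Viability as intracellular ATP by CellTiter-Glo luminescence; AC50 from Hill fits of qHTS concentration-response.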

[14] = Cell Viability - LYMP1-002 - Assay at 24 hr (AID 993)
Outline: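 Human lymphoblastoid LYMP1-002 cells (2500/well) treated 24 h at 37 °C; viability as intracellular ATP by CellTiter-Glo luminescence. Tetraoctylammonium bromide as positive control; AC50 from Hill-equation fits of qHTS concentration-response.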

[15] = Cell Viability - LYMP1-002 - Assay at 40 hr (AID 994); further: nearly all actives have a fitted effect of over 60% in size
Outline: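 LYMP1-002 human lymphoblastoid cells (2500/well, complete medium) were treated with compounds for 40 hr at 37 C. Intracellular ATP was measured by CellTiter-Glo luminescence, and AC50 values came from Hill-equation fits of concentration-response data; tetraoctylammonium bromide was the positive control.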

[16] = molecular target: Estrogen receptor (Homo sapiens) (UniProt P03372); experiment: qHTS assay for small molecule antagonists of estrogen receptor alpha signaling (AID 588513; active means well fitted curve in the direction sought with a large enough effect in the signal ratio, with a control signal flat, not every such curve was filed as active; the % refers to the signal ratio)
Outline: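 ER-alpha-UAS-bla GripTite HEK 293 cells in 2% charcoal/dextran-treated FBS medium; compounds titrated (1:2, duplicate), then stimulated with 0.5 nM 17-beta-estradiol for 18 h at 37C. CCF4 beta-lactamase fluorescence; Hill-fit IC50 and efficacy.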

[17] = molecular target: Estrogen receptor (Homo sapiens) (UniProt P03372); experiment: qHTS assay for small molecule agonists of estrogen receptor alpha signaling (AID 588514; calls by dose curve; further: nearly all actives have a fitted effect of over 70% in size)
Outline: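 ER-alpha-UAS-bla GripTite HEK293 cells, 5000/well in 2% charcoal/dextran-stripped FBS medium, treated with compound titrations 18 h at 37 C. CCF4 beta-lactamase read by fluorescence after 2 h RT; normalised to 20 nM 17-beta-estradiol (100%) and DMSO (0%), Hill fit for EC50 and efficacy.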

[18] = molecular target: Androgen receptor (Homo sapiens) (UniProt P10275); experiment: qHTS assay for small molecule antagonists of androgen receptor signaling (AID 588516; active means well fitted curve in the direction sought with a large enough effect in the signal ratio, with a control signal flat, not every such curve was filed as active; the % refers to the signal ratio)
Outline: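 AR-UAS-bla GripTite HEK 293 cells (2000/well) treated with compound titrations plus 10 nM R1881 for 16 h at 37C. Beta-lactamase read by CCF4 FRET (460/530 nm); IC50 from Hill fits, normalized to R1881 and DMSO control wells.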

[19] = molecular target: Androgen receptor (Homo sapiens) (UniProt P10275); experiment: qHTS assay for small molecule agonists of androgen receptor signaling (AID 588515; active means well fitted curve in the direction sought with a large enough effect in the signal ratio, with a control signal flat; the % refers to the signal ratio); settings: AR-UAS-bla HEK293, beta-lactamase ratio, agonist 16 h; stronger effect = higher value
Outline: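 EC50 and efficacy came from Hill fits of titrations (up to 92 uM) normalized to 30 nM R1881 as 100% and DMSO as 0%. Compound exposure was 16 h at 37 C on AR-UAS-bla HEK293 cells, with a 405/460/530 nm CCF4 fluorescence read.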

Chain of Estrogen receptor (Homo sapiens) (P03372 whole entry, looked up): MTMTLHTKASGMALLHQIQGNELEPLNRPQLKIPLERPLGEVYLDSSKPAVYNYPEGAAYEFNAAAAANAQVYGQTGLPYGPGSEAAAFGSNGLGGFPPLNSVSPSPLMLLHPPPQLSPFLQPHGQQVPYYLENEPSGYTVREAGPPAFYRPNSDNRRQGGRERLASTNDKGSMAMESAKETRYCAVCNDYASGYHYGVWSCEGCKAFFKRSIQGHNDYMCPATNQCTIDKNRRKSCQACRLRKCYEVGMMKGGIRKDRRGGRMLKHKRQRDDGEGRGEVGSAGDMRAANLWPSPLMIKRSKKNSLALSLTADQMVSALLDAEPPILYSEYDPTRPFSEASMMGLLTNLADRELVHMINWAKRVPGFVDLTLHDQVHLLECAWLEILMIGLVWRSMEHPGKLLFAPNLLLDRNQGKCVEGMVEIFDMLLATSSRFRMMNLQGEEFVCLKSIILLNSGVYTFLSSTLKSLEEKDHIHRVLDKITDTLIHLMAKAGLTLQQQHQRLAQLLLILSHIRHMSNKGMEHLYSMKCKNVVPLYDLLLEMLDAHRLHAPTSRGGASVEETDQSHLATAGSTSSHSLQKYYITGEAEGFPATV
Chain of Androgen receptor (Homo sapiens) (P10275 whole entry, looked up): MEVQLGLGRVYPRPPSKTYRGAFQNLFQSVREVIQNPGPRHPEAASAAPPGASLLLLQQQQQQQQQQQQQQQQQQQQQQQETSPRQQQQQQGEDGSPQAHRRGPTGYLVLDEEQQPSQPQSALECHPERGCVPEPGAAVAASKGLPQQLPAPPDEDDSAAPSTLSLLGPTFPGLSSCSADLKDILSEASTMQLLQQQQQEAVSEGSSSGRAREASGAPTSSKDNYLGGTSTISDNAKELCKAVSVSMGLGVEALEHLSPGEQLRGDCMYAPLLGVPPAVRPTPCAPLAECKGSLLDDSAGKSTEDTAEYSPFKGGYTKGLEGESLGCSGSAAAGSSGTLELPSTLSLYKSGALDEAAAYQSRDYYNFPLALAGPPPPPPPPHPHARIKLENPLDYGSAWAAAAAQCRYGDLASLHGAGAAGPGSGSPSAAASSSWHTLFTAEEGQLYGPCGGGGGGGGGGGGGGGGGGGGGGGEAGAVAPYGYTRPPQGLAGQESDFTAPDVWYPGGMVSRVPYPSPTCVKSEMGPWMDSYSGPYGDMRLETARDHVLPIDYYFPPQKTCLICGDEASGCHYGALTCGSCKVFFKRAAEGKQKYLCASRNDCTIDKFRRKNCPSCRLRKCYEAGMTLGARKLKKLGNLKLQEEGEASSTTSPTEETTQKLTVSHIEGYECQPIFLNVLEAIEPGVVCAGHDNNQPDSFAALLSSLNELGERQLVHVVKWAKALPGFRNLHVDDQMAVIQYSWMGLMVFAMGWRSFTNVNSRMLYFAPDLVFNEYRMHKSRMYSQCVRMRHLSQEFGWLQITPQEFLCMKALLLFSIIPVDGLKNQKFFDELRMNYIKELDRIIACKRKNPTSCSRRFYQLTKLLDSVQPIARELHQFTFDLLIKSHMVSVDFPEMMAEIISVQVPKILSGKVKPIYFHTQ

SMILES | Potency [1] | Potency [2] | Potency [3] | Potency [4] | Potency [5] | Potency [6] | Potency [7] | Potency [8] | Potency [9] | Potency [10] | Potency [11] | Potency [12] | outcome [13] | Potency [14] | Potency [15] | outcome [16] | Potency [17] | outcome [18] | activation [19]
ClCCl | inactive | inactive | inactive | inactive | inactive | inactive | inactive | inactive | inactive | inactive | inactive | inactive | inactive | inactive | inactive | inactive | inactive | inactive | –
CC(C)C=O | – | inactive | inactive | inactive | inactive | inactive | inactive | inactive | – | inactive | inactive | inactive | inactive | inactive | inactive | – | – | – | –
OCCO | inactive | inactive | inactive | inactive | inactive | inactive | inactive | inactive | inactive | inactive | inactive | inactive | inactive | inactive | inactive | inactive | inactive | – | –
Fc1ccccc1 | inactive | inactive | – | inactive | inactive | inactive | inactive | inactive | inactive | inactive | inactive | inactive | inactive | inactive | – | inactive | inactive | – | –
C=C(C)OC(C)=O | inactive | inactive | inactive | inactive | inactive | inactive | inactive | inactive | inactive | inactive | inactive | inactive | inactive | inactive | inactive | inactive | inactive | – | –
Cc1cc(C)cc(N)c1 | inactive | inactive | – | inactive | inactive | inactive | inactive | inactive | – | inactive | inactive | inactive | inactive | inactive | inactive | inactive | inactive | – | 2.27%
Cc1c(N)cccc1[N+](=O)[O-] | inactive | inactive | inactive | inactive | inactive | inactive | inactive | inactive | inactive | inactive | inactive | inactive | inactive | inactive | inactive | inactive | inactive | – | –
Cc1cccc(C(=O)O)c1[N+](=O)[O-] | inactive | inactive | inactive | inactive | inactive | inactive | inactive | inactive | inactive | inactive | inactive | inactive | inactive | inactive | inactive | inactive | inactive | – | –
c1ccc2c(c1)Oc1ccccc1S2 | inactive | inactive | inactive | inactive | inactive | inactive | inactive | inactive | inactive | inactive | inactive | inactive | inactive | inactive | inactive | inactive | inactive | – | –
OC(CCl)CCl | inactive | inactive | inactive | inactive | inactive | inactive | inactive | inactive | inactive | inactive | inactive | inactive | inactive | – | inactive | inactive | inactive | – | –
Nc1cc([N+](=O)[O-])ccc1C(=O)O | inactive | inactive | inactive | inactive | inactive | inactive | inactive | inactive | inactive | inactive | inactive | inactive | inactive | inactive | inactive | inactive | inactive | – | –
CC(C)(C)OC=O | inactive | inactive | inactive | inactive | – | – | – | – | – | – | – | – | – | inactive | inactive | – | – | – | –
O=Nc1ccc(NO)cc1 | – | inactive | – | inactive | 50.1 µM (active) | – | inactive | – | – | – | – | 39.8 µM (active) | inactive | inactive | – | inactive | – | – | –
O=[N+]([O-])c1ccc2nc[nH]c2c1 | inactive | inactive | inactive | inactive | inactive | inactive | inactive | inactive | inactive | inactive | inactive | inactive | inactive | inactive | inactive | inactive | inactive | – | –
Nc1nc(-c2ccccc2)cs1 | inactive | inactive | inactive | inactive | inactive | inactive | inactive | inactive | inactive | inactive | inactive | inactive | inactive | inactive | inactive | – | – | – | –
O=Cc1cccc(Br)c1 | inactive | inactive | inactive | inactive | inactive | inactive | inactive | inactive | inactive | inactive | inactive | inactive | inactive | inactive | inactive | – | – | – | –
Cc1ccc(Br)cc1 | inactive | inactive | inactive | inactive | inactive | inactive | inactive | inactive | inactive | inactive | inactive | inactive | inactive | inactive | inactive | inactive | inactive | – | –
O=C1OC(=O)c2cc([N+](=O)[O-])ccc21 | inactive | inactive | inactive | inactive | – | inactive | inactive | inactive | inactive | inactive | inactive | inactive | inactive | inactive | inactive | inactive | inactive | – | –
